According to PubChem BioAssay (NCI):
About 83,000 compounds went through this panel and 20% of them were active in at least one assay; those are over-represented in the sample as a whole.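 The endpoint reported here, percent growth, reads 100 for growth as untreated, 0 for no net growth and -100 for all cells dead.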 Values without a mark were called inactive. Calls of active or inactive are those of the source. The calls were made as follows: active = growth percent below 10; inactive = the rest.

Key:
Test in all cases: NCI-60 one-dose screen, 48 h (100 = growth as untreated, 0 = no growth, -100 = all killed)
Conditions in all cases: 10 µM unless noted
[1] = test system: T-47D breast
[2] = test system: BT-549 breast
[3] = test system: MDA-MB-435 melanoma
[4] = test system: SW-620 colon
[5] = test system: MCF7 breast
[6] = test system: HCT-116 colon
[7] = test system: HCC-2998 colon
[8] = test system: KM12 colon

How did the growth [1] turn out when CCN(Cc1cccc(S(=O)(=O)[O-])c1)c1ccc(C(=C2C=CC(=[N+](CC)Cc3cccc(S(=O)(=O)O)c3)C=C2)c2ccccc2S(=O)(=O)O)cc1 was run?
Its growth is 90.3%.

What about the growth [2] of the same compound?
Its growth is 104%.

And the growth [3]?
Its growth is 94.2%.

And the growth [4]?
The growth was 103%.

What about the growth [5] of the same compound?
The growth was 90.2%.

What about the growth [6] of the same compound?
The growth was 95.1%.

What about the growth [7] of the same compound?
Its growth is 97.8%.

What about the growth [8] of the same compound?
Its growth is 94.4%.

For COc1cc(/C=C2\CN(S(=O)(=O)c3ccc(C)cc3)C/C(=C\c3cc(CN4CCOCC4)c(O)c(OC)c3)C2=O)cc(CN2CCOCC2)c1O, which growth [1] is on record?
The growth was 63.9%.

And the growth [2]?
The growth was -21.8% (active).

What about the growth [3] of the same compound?
The growth was -19.7% (active).

And the growth [4]?
The growth was 3.91% (active).

And the growth [5]?
The growth was 10.6%.

And the growth [6]?
The growth was -83.3% (active).

What about the growth [7] of the same compound?
The growth was -89.3% (active).

What about the growth [8] of the same compound?
The growth was -74.4% (active).

Which results are given for CS(=O)(=O)N1CCN(Cc2cc3nc(-c4cccc5[nH]ncc45)nc(N4CCOCC4)c3s2)CC1 (tested in a mixture with another compound)?
growth [1]: -7.59% (active); growth [2]: 33.6%; growth [3]: 15.9%; growth [4]: 40.8%; growth [5]: 6.96% (active); growth [6]: 23.8%; growth [7]: -9.43% (active); growth [8]: 24.8%

Which results are given for COCCOCCOCCOCCOc1ccc2c(c1)C(=O)c1nc3ncccc3c(=O)n1-2?
growth [1]: 11.3%; growth [2]: -95.7% (active); growth [3]: -100% (active); growth [4]: -100% (active); growth [5]: -64.6% (active); growth [6]: -32.7% (active); growth [7]: -68.1% (active); growth [8]: -57% (active)

For Cc1ccc(C(NC(=O)c2ccccc2)c2ccc3cccnc3c2O)cc1 (stereo not given), which growth [1] is on record?
Its growth is 25.1%.

And the growth [2]?
The growth was 25.5%.

What about the growth [3] of the same compound?
Its growth is 30%.

And the growth [4]?
The growth was 31.3%.

And the growth [5]?
The growth was 24.8%.

What about the growth [6] of the same compound?
The growth was 22.8%.

What about the growth [7] of the same compound?
Its growth is 30.7%.

What about the growth [8] of the same compound?
The growth was 26.5%.

How did the growth [1] turn out when O=c1[nH]cc(Nc2cc(Cl)c3nonc3c2[N+](=O)[O-])c(=O)[nH]1 was run?
The growth was 101%.

What about the growth [2] of the same compound?
The growth was 114%.

What about the growth [3] of the same compound?
Its growth is -41.2% (active).

What about the growth [4] of the same compound?
The growth was 89.8%.

And the growth [5]?
The growth was 109%.

And the growth [6]?
The growth was 99.1%.

And the growth [7]?
Its growth is 90.6%.

And the growth [8]?
The growth was 109%.

What does the source list for COc1cc(C2CC(C3C(=O)N(C)C(=O)N(C)C3=O)=NN2c2cc(Cl)cc(Cl)c2)cc(OC)c1OC (stereo not given)?
growth [1]: 79.4%; growth [2]: 99.2%; growth [3]: 98%; growth [4]: 94.7%; growth [5]: 90.4%; growth [6]: 87.3%; growth [7]: 87.7%; growth [8]: 91.8%

With COc1ccc(/C=C2/SC(=Nc3c(C)nn(-c4ccccc4)c3N)NC2=O)cc1 as the compound, how does the growth [1] read?
The growth was 60.9%.

And the growth [2]?
The growth was 26.8%.

What about the growth [3] of the same compound?
The growth was -38.9% (active).

And the growth [4]?
Its growth is 18.5%.

What about the growth [5] of the same compound?
Its growth is 8.99% (active).

What about the growth [6] of the same compound?
The growth was 16.8%.

What about the growth [7] of the same compound?
The growth was 53.5%.

What about the growth [8] of the same compound?
The growth was 28.6%.

How did the growth [1] turn out when CCCCCc1c(C)[nH]c(/C=C2\N=C(c3ccc[nH]3)C=C2Oc2ccc(Cl)cc2)c1C was run?
Its growth is -38.1% [100 µM] (active).

And the growth [2]?
Its growth is 0.41% [100 µM] (active).

What about the growth [3] of the same compound?
Its growth is -71.7% [100 µM] (active).

What about the growth [4] of the same compound?
The growth was -31.7% [100 µM] (active).

And the growth [5]?
Its growth is -68.5% [100 µM] (active).

And the growth [6]?
Its growth is -89.8% [100 µM] (active).

And the growth [7]?
The growth was -17% [100 µM] (active).

What about the growth [8] of the same compound?
Its growth is -75.5% [100 µM] (active).

With N#Cc1c(-c2ccccc2)cc(-c2ccccc2)n(CCCCCCC(=O)O)c1=O as the compound, how does the growth [1] read?
Its growth is 91.1%.

And the growth [2]?
The growth was 101%.

What about the growth [3] of the same compound?
Its growth is 102%.

And the growth [4]?
Its growth is 103%.

What about the growth [5] of the same compound?
Its growth is 67.9%.

What about the growth [6] of the same compound?
The growth was 98.5%.

And the growth [7]?
The growth was 111%.

What about the growth [8] of the same compound?
Its growth is 98.9%.

Which growth [1] does the source give for COc1ccc(-c2c3c(N)nc(-c4ccncc4)nc3nc3c2c(C)nn3-c2ccccc2)cc1 here?
The growth was 75.2%.

What about the growth [2] of the same compound?
The growth was 87.1%.

And the growth [3]?
The growth was 54%.

What about the growth [4] of the same compound?
The growth was 34.4%.

And the growth [5]?
The growth was 47.7%.

And the growth [6]?
The growth was 15.6%.

What about the growth [7] of the same compound?
Its growth is 102%.

What about the growth [8] of the same compound?
The growth was 62.9%.

How did the growth [1] turn out when COC(=O)C1=CCC(n2cnc3c(N)ncnc32)O1 (stereo not given) was run?
Its growth is 102%.

What about the growth [2] of the same compound?
The growth was 114%.

And the growth [3]?
The growth was 102%.

And the growth [4]?
The growth was 106%.

What about the growth [5] of the same compound?
The growth was 120%.

What about the growth [6] of the same compound?
Its growth is 98.6%.

What about the growth [7] of the same compound?
Its growth is 106%.

What about the growth [8] of the same compound?
Its growth is 100%.

How did the growth [1] turn out when O=C(c1ccccc1)C(CN1CCCCC1)c1ccccc1 (stereo not given) was run?
The growth was 34.9%.

What about the growth [2] of the same compound?
Its growth is 83.8%.

What about the growth [3] of the same compound?
The growth was 23.9%.

What about the growth [4] of the same compound?
Its growth is -82.6% (active).

And the growth [5]?
Its growth is 0.432% (active).

And the growth [6]?
The growth was -100% (active).

What about the growth [7] of the same compound?
The growth was 89%.

What about the growth [8] of the same compound?
Its growth is 14.4%.

Which results are given for Cc1ccc(S(=O)(=O)N2CCN(C(=O)CSc3nc4ccc(C)cc4[nH]3)CC2)cc1?
growth [1]: 99.8%; growth [2]: 106%; growth [3]: 109%; growth [4]: 102%; growth [5]: 98.3%; growth [6]: 103%; growth [7]: 122%; growth [8]: 105%

O=C(CNC(=O)c1cccc2ccccc12)Nc1ccccc1Cc1ccccc1 was tested. Which growth [1] did it give?
The growth was 37.7% [5 µM].

What about the growth [2] of the same compound?
Its growth is 40.3% [5 µM].

What about the growth [3] of the same compound?
The growth was -8.01% [5 µM] (active).

And the growth [4]?
The growth was 25.5% [5 µM].

And the growth [5]?
Its growth is 23.5% [5 µM].

What about the growth [6] of the same compound?
The growth was 14.6% [5 µM].

What about the growth [7] of the same compound?
The growth was 87.1% [5 µM].

What about the growth [8] of the same compound?
Its growth is 36% [5 µM].
